# Data from PubChem BioAssay (NCI).
# The panel holds about 79,000 compounds, 15% with a hit somewhere; the sample as a whole holds those more often. Values without a mark were called inactive. Activity calls are given as the source filed them. Cut-off read from the data, not from the text of the source: active = growth inhibition above about 70%; inactive = the rest. Where a SMILES comes first, the peptide text is derived from it. [ ]: non-standard residue; d: D form. The star is where a group is joined. ξ: configuration not given here. Cbz = O=C(OCc1ccccc1)*; ξT = CC(O)C(N)C(=O)O
# Key:
# [1] = NCI Yeast Anticancer Drug Screen. Data for the rad50 strain (AID 155);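 note: 0% = growth of vehicle-only cultures of the same strain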; details: S. cerevisiae rad50 strain growth inhibition; at 50.0 µM; hits give high values
# In short: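 Vehicle-treated cultures provide the reference for the growth inhibition reported for compound-exposed, repair-deficient yeast.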
# [2] = NCI Yeast Anticancer Drug Screen. Data for the mec2-1 strain (AID 157); details: S. cerevisiae mec2-1 strain, at 50.0 µM, hits give high values
# In short: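 Yeast mec2-1 mutant treated with compound. Readout: growth inhibition vs vehicle controls.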
# [3] = NCI Yeast Anticancer Drug Screen. Data for the sgs1 mgt1 strain (AID 161);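 note: 0% = growth of cultures given vehicle only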; details: S. cerevisiae sgs1 mgt1 strain, at 50.0 µM, hits give high values
# In short: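 Read-out: growth inhibition vs vehicle controls. Cells: mutant yeast strain deficient in DNA damage repair.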
# [4] = NCI Yeast Anticancer Drug Screen. Data for the cln2 rad14 strain (AID 165);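 note: 0% = growth equal to vehicle treated cultures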; details: S. cerevisiae cln2 rad14 strain, at 50.0 µM, hits give high values
# In short: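 cln2 rad14 yeast strain; compound exposure; growth inhibition read vs vehicle controls.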
# [5] = NCI Yeast Anticancer Drug Screen. Data for the bub3 strain (AID 167); details: S. cerevisiae bub3 mutant strain, at 50.0 µM, hits give high values
# In short: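 Mutant yeast screening strain plus compound; vehicle-treated cultures serve as the 0% inhibition reference.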
# [6] = NCI Yeast Anticancer Drug Screen. Data for the mlh1 rad18 strain (AID 175); details: S. cerevisiae mlh1 rad18 strain growth inhibition; at 50.0 µM; hits give high values
# In short: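 Yeast w/ defined DNA-repair lesions; compound exposure; growth vs vehicle controls → % inhibition.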
Compound,growth inhibition [1],growth inhibition [2],growth inhibition [3],growth inhibition [4],growth inhibition [5],growth inhibition [6]
CC(O)C(NC(=O)CNC(=O)CNC(=O)OCc1ccccc1)C(=O)O (stereo not drawn) (Cbz-Gly-Gly-[ξT]-OH),7.2%,-3.25%,-2.45%,16.4%,6.65%,3.05%
O=C1c2ccccc2C(=O)N1CNc1cccc(Cl)c1,6.45%,13.2%,9.45%,10.1%,4.6%,22.4%
O=CNCC(O)c1ccc2c(c1)[nH]c1ccccc12 (stereo not drawn),30.6%,-16.2%,-1.45%,-10.3%,19%,47.4%
CCCCOC(=O)CNC(=O)OC(C)(C)C,-4.5%,11.8%,-10.1%,-2.1%,-3.25%,-15.5%
O=C(NC1c2ccccc2CCc2ccccc21)C(F)(F)F,27.7%,-7.75%,14.5%,3.05%,15.3%,22.6%
Cc1ccc(C(C)C)cc1NC(=O)NCCCl,-9.8%,10.6%,2.8%,-33.3%,-9.6%,-6.4%
CCNc1ccc(-c2ccc(NCC)cc2)cc1,31.6%,-14%,26%,3.2%,-1.45%,36.9%
O=C(Nc1nc(C23CC4CC(CC(C4)C2)C3)cs1)c1cc2cc([N+](=O)[O-])ccc2oc1=O,-12.7%,-31.5%,-14.8%,-34.7%,-15.2%,-10.8%
CCCCCCCCCCCCCCCc1nnc(SC)s1,-22.6%,-39%,-14.9%,15.3%,-3.15%,11.2%
CCCCC(=O)OC[n+]1ccc2c(C)c3[nH]c4ccc(OC)cc4c3c(C)c2c1,87.9% (active),91.8% (active),90.2% (active),89.1% (active),87.1% (active),91.8% (active)
O=C1CC(C(=O)O)Cc2c(Br)ccc(O)c21 (stereo not drawn),20.8%,13.8%,-22.5%,-3.6%,-34%,-44.4%
CCc1cc2c(oc3cc(C)ccc32)c(=O)n1C,-12.4%,-7.7%,-13.8%,13.5%,-14.2%,-8.75%
COC(C[P+](Cc1ccccc1)(c1ccccc1)c1ccccc1)OC,66.9%,-2.7%,39%,2.4%,4.1%,4.35%
CC(=O)c1c(N)n(C)c(=O)n(C)c1=O,36%,2.9%,3.55%,-47.1%,-14.6%,17.4%
COc1ccccc1C(=O)N(C)c1ccc(Cl)c(C(=O)OC(C)C)c1,30.9%,24.7%,46.4%,37.7%,44.5%,6.85%
CCCCCCCCCCCC(=O)NC(=S)Nc1cc(OC)ccc1OC,-17.9%,-7.25%,-2.9%,-47.3%,-3.85%,-0.95%
Oc1cc(O)c2c(-c3c(O)c(-c4ccc(O)c(O)c4)[o+]c4cc(O)cc(O)c34)c(O)c(-c3ccc(O)c(O)c3)[o+]c2c1,44.4%,4.85%,9.6%,11.1%,22.7%,21.8%
CC(=O)OCC1OC(n2c(C)c(C(C)=O)c(-c3cccc4ccccc34)c(C#N)c2=S)C(OC(C)=O)C(OC(C)=O)C1OC(C)=O (stereo not drawn),25.1%,22.4%,48%,22.1%,32.3%,33.9%
CC1CCC2N(C1)CC1C3(O)CC4(O)C(CCC5C(=O)C(O)CCC54C)C3(O)CC(O)C1(O)C2(C)O (stereo not drawn),5.5%,-26.9%,-10.8%,10.9%,-9.1%,-7.7%

Compound,growth inhibition [1],growth inhibition [2],growth inhibition [3],growth inhibition [4],growth inhibition [5],growth inhibition [6]
O=C(O)CCCCC(=O)c1ccccc1,30.6%,12.2%,21%,-0.25%,26.6%,24.9%
CNNC(=NS(=O)(=O)c1cc(C#N)c(NNC)cc1S)NNC,6.05%,-3.95%,-11.3%,-36.5%,-8.45%,12.3%
Cc1ccc(C(C)C)cc1NC(=O)c1c(Cl)c(Cl)c(Cl)c(Cl)c1C(=O)O,14.6%,9.8%,23.9%,-32.4%,6.45%,23.3%
CC(=O)Nc1ccc([N+](=O)[O-])cc1,30.9%,-0.75%,-5.3%,5.55%,14.7%,1%
Cc1ccc(/S(Cc2ccccc2)=N\S(=O)(=O)c2ccc(C)cc2)cc1 (stereo not drawn),-40.2%,-36%,-60.9%,-13.3%,-27.8%,-33.1%
CC1CCCC(=O)CC1 (stereo not drawn),7.35%,9.85%,-2.85%,16.3%,-0.45%,6.5%
Nc1ccc2c(c1)Cc1cccc(N)c1-2,31.8%,11.2%,0.7%,11%,7.2%,1.9%
CN(C)/C=N\c1ncnc2c1ccn2C1OC(CO)C(O)C1O (stereo not drawn),-2.15%,-5.4%,-10.3%,10.2%,3.15%,-4.7%
COC(=O)/C(C#N)=C/c1cccnc1,-10.1%,-7.65%,6%,-61.1%,-5.45%,-15.7%
Cc1ccc(SCc2ccc(Cl)cc2)nn1,4.05%,0.3%,-1.65%,-13.8%,26.8%,-5%
OC(c1cc(-c2ccccc2)nc2c1ccc1ccccc12)C1CCCCN1 (stereo not drawn),32.5%,16.7%,-17.1%,14%,11.6%,26.4%
CN(C)C/C=C(/c1ccc(Br)cc1)c1cccnc1,-5.75%,-16%,-3.7%,-20.4%,-12.6%,1.65%
Brc1cccc(C2SCc3nc4ccccc4n32)c1 (stereo not drawn),33%,16.9%,37.2%,19.9%,19.2%,21.4%
NC(C(=O)O)C1C=CCCC1 (stereo not drawn),-25.4%,-3.4%,-30.8%,-57.3%,-27.2%,6.85%
COc1ncn(C2CC(OC(=O)c3ccc(C)cc3)C(COC(=O)c3ccc(C)cc3)O2)c(=O)n1 (stereo not drawn),-8.3%,-9.1%,-14.7%,-22.4%,-0.6%,-3.05%
C=CC(=NC(C)(C)C)Nc1ccc(Cl)cc1,-13%,-6.8%,-36.2%,-14.6%,-19.2%,3.4%
CCCCCCCC/C=C\CCCCCCCC(=O)OC,33.5%,43.8%,49.3%,-32.1%,44%,49%
ClCc1ccc(-c2ccccc2)cc1,48.8%,16.4%,19.7%,26.7%,8.7%,47%
CCN(CC)CCN1C(=O)NC2(CCCCC2)C1=O,19.5%,-0.8%,18.8%,16%,10.6%,20.8%
